The record followed here is patent US20150023943, “REF Nuclease for Site-Specific REF-Mediated DNA Cleavage” (Wisconsin Alumni Research Foundation, published 2015).

The target of the experiment is T1, φW39 ΔN59 Ref (Bacteriophage phi W39).
T1 chain: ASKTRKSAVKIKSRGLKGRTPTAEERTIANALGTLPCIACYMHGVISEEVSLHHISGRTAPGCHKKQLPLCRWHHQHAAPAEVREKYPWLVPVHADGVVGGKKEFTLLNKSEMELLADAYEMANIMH
Briefly: FP; Kd value only in FIG. 6C; 15 mM Mg acetate, pH 8.5, 25 C. The following applies: tags: expressed from pET21A with NdeI start Met; label: 5'-6FAM; ssDNA. Here is the method: Ref proteins at 0.5-10,000 nM were incubated with 2 nM AJM25 71mer ssDNA or AJM25 annealed with AJG52 71mer to make a linear 71 bp dsDNA substrate in 25 mM Tris-acetate (pH 8.5), 3 mM potassium glutamate, 15 mM magnesium acetate, and 5% w/v glycerol at room temperature for 15 minutes. Fluorescence anisotropy (FA) was measured at 25° C., using a Tecan Infinite M1000 instrument with 470-nm excitation and 535-nm emission wavelengths for at least three replicates. The average FA values were plotted with one standard deviation of the mean shown as error. Prism software was used to convert FA values to the percent of DNA bound and apparent dissociation constants were determined using one-site, specific binding with Hill coefficient.
Turning to “CAGAAGTAAGTTGGCCGCAGTGTTATCACTCATGGTTATGGCAGCACTGCATAATTCTCTTACTGTCATGC”, the binding signal was 40 fold reduction in affinity.
